# Results: PubChem BioAssay (NCATS)
# Records with an inconclusive call do not appear. Where a call stands in place of a potency, no number is given. Calls of active or inactive are those of the source. Calls come from the whole dose curve; as a rule, active = well fitted curve in the direction sought with a large enough effect; inconclusive = small, poorly fitted or top-dose-only effect, or another doubt; inactive = no such curve, though single readings can be large; an effect the other way counts as inactive or inconclusive.
# Experiments:
# [1] = qHTS of pediatric cancer cell lines to identify multiple opportunities for drug repurposing: Primary screen for TC32 cells (AID 1347089); note: nearly all actives have a fitted effect of over 60% in size; note: potency is the fitted concentration of half-maximal effect
# Method in brief: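 Luminescent CellTiter-Glo read-out of metabolically active TC32 cells after 48 h compound exposure. Primary: MIPE 11-point, 0.78 nM–46 µM; NPC 8-point, 0.59 nM–46 µM. Confirmatory: 11-point dilutions.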
# [2] = qHTS of pediatric cancer cell lines to identify multiple opportunities for drug repurposing: Primary screen for DAOY cells (AID 1347090); note: nearly all actives have a fitted effect of over 55% in size; note: potency is the fitted concentration of half-maximal effect
# Method in brief: (§1)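 Viability measured as metabolically active cells via CellTiter-Glo luminescence following 48 hours of compound exposure, 11-point dilutions in confirmatory testing. 500-1,000 cells/well plated 5 hours before dosing; controls were DMSO and 2.3 µM bortezomib.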
# [3] = qHTS of pediatric cancer cell lines to identify multiple opportunities for drug repurposing: Primary screen for SJ-GBM2 cells (AID 1347091); note: potency is the fitted concentration of half-maximal effect
# Method in brief: as §1
# [4] = qHTS of pediatric cancer cell lines to identify multiple opportunities for drug repurposing: Primary screen for A673 cells (AID 1347092); note: nearly all actives have a fitted effect of over 45% in size; note: potency is the fitted concentration of half-maximal effect
# Method in brief: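 A673 cells (500-1,000 cells/well in growth media) were pre-incubated 5 h at 37 degrees C, then exposed to compounds for 48 h. Viability was read as CellTiter-Glo luminescence; concentration-response curves came directly from the primary screen.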
# [5] = qHTS of pediatric cancer cell lines to identify multiple opportunities for drug repurposing: Primary screen for BT-37 cells (AID 1347094); note: potency is the fitted concentration of half-maximal effect
# Method in brief: (§2)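 Primary screen of approved and investigational compounds on cells in growth media at 37 degrees C, 5% CO2. MIPE set at 11-point and NPC set at 8-point dilutions; viability scored by ATP-based luminescence at 48 hours.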
# [6] = qHTS of pediatric cancer cell lines to identify multiple opportunities for drug repurposing: Primary screen for U-2 OS cells (AID 1347096); note: nearly all actives have a fitted effect of over 50% in size
# Method in brief: (§3)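 Viability after 48 h compound treatment at 37C, 500-1,000 cells/well, read as ATP luminescence with CellTiter-Glo. Primary screens used 11-point (MIPE, 0.78 nM-46 µM) or 8-point (NPC, 0.59 nM-46 µM) final concentrations; follow-up screens used 11-point dilutions.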
# [7] = qHTS of pediatric cancer cell lines to identify multiple opportunities for drug repurposing: Primary screen for SK-N-SH cells (AID 1347098);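 note: DMSO served as neutral control and bortezomib at 2.3 µM as positive control; nearly all actives have a fitted effect of over 65% in size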
# Method in brief: (§4)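 Cells (500-1,000/well) rested 5 h, then received compounds for 48 h; metabolically active cells were measured by CellTiter-Glo luminescence. Final concentrations spanned up to 46 µM (MIPE, 11-point) or 0.59 nM-46 µM (NPC, 8-point) in primary screens, 11-point in follow-ups.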
# [8] = qHTS of pediatric cancer cell lines to identify multiple opportunities for drug repurposing: Primary screen for NB1643 cells (AID 1347099); note: nearly all actives have a fitted effect of over 50% in size; note: potency is the fitted concentration of half-maximal effect
# Method in brief: as §2
# [9] = qHTS of pediatric cancer cell lines to identify multiple opportunities for drug repurposing: Primary screen for LAN-5 cells (AID 1347100); note: potency is the fitted concentration of half-maximal effect
# Method in brief: as §3
# [10] = qHTS of pediatric cancer cell lines to identify multiple opportunities for drug repurposing: Primary screen for BT-12 cells (AID 1347101); note: nearly all actives have a fitted effect of over 25% in size; note: potency is the fitted concentration of half-maximal effect
# Method in brief: as §4
# [11] = qHTS of pediatric cancer cell lines to identify multiple opportunities for drug repurposing: Primary screen for Rh18 cells (AID 1347102); note: nearly all actives have a fitted effect of over 65% in size
# Method in brief: as §3
# [12] = qHTS of pediatric cancer cell lines to identify multiple opportunities for drug repurposing: Primary screen for OHS-50 cells (AID 1347103); note: nearly all actives have a fitted effect of over 40% in size; note: potency is the fitted concentration of half-maximal effect
# Method in brief: as §4
# [13] = qHTS of pediatric cancer cell lines to identify multiple opportunities for drug repurposing: Primary screen for RD cells (AID 1347104); note: nearly all actives have a fitted effect of over 55% in size; note: potency is the fitted concentration of half-maximal effect
# Method in brief: as §2
# [14] = qHTS of pediatric cancer cell lines to identify multiple opportunities for drug repurposing: Primary screen for MG 63 (6-TG R) cells (AID 1347105); note: nearly all actives have a fitted effect of over 50% in size
# Method in brief: as §2
# [15] = qHTS of pediatric cancer cell lines to identify multiple opportunities for drug repurposing: Primary screen for control Hh wild type fibroblast cells (AID 1347106);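 note: series mostly up to about 46 µM; a drop in luminescence marks cytotoxicity and a rise apparent proliferation; nearly all actives have a fitted effect of over 55% in size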
# Method in brief: as §3
# [16] = qHTS of pediatric cancer cell lines to identify multiple opportunities for drug repurposing: Primary screen for Rh30 cells (AID 1347107); note: series mostly up to about 46 µM; nearly all actives have a fitted effect of over 75% in size
# Method in brief: as §3
# [17] = qHTS of pediatric cancer cell lines to identify multiple opportunities for drug repurposing: Primary screen for Rh41 cells (AID 1347108); note: nearly all actives have a fitted effect of over 70% in size; note: potency is the fitted concentration of half-maximal effect
# Method in brief: as §2
# [18] = qHTS of pediatric cancer cell lines to identify multiple opportunities for drug repurposing: Primary screen for NB-EBc1 cells (AID 1347095); note: potency is the fitted concentration of half-maximal effect
# Method in brief: as §2
# [19] = qHTS of pediatric cancer cell lines to identify multiple opportunities for drug repurposing: Primary screen for Saos-2 cells (AID 1347097); note: nearly all actives have a fitted effect of over 40% in size; note: potency is the fitted concentration of half-maximal effect
# Method in brief: as §2
# [20] = qHTS of pediatric cancer cell lines to identify multiple opportunities for drug repurposing: Primary screen for SK-N-MC cells (AID 1347093); note: potency is the fitted concentration of half-maximal effect
# Method in brief: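 Metabolically active cells were quantified by ATP-dependent luminescence (CellTiter-Glo, 15 min at room temperature) following 48 h treatment. Cells had been plated at 500-1,000 per well and settled for 5 h beforehand.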
Structure (SMILES),Potency [1],Potency [2],Potency [3],Potency [4],Potency [5],Potency [6],Potency [7],Potency [8],Potency [9],Potency [10],Potency [11],Potency [12],Potency [13],Potency [14],Potency [15],Potency [16],Potency [17],Potency [18],Potency [19],Potency [20]
C#CC1(O)CCC2C3CCC4=CC(=O)CCC4(C)C3CCC21C (centres undefined),inactive,inactive,inactive,inactive,inactive,inactive,inactive,23.5 µM (active),inactive,inactive,inactive,inactive,inactive,inactive,inactive,inactive,inactive,–,–,–
COc1ccc2c(c1)[C@]13CCCCC1C(C2)N(C)CC3 (some centres undefined),inactive,inactive,inactive,inactive,inactive,inactive,–,–,inactive,inactive,inactive,–,inactive,inactive,inactive,inactive,inactive,inactive,inactive,–
O=C1C(I)=CC(=C(c2cc(I)c(O)c(I)c2)c2ccccc2C(=O)O)C=C1I,inactive,inactive,inactive,–,inactive,inactive,inactive,–,inactive,inactive,inactive,inactive,inactive,inactive,inactive,inactive,–,inactive,inactive,–
O=C(Nc1ccccc1-c1ccc(Cl)cc1)c1cccnc1Cl,inactive,inactive,inactive,inactive,inactive,inactive,inactive,inactive,inactive,inactive,inactive,–,inactive,inactive,inactive,inactive,inactive,–,inactive,–
NC1=NC(=O)N2CC12 (centres undefined),inactive,inactive,inactive,–,19.3 µM (active),inactive,–,inactive,–,21.7 µM (active),inactive,inactive,–,inactive,inactive,inactive,inactive,inactive,13.2 µM (active),–
CN(C)NC(=O)CCC(=O)O,inactive,inactive,inactive,inactive,inactive,inactive,inactive,–,inactive,inactive,inactive,–,inactive,inactive,–,inactive,–,inactive,–,–
CN[C@@H]1Cc2cccc3[nH]c(=O)n(c23)C1,inactive,inactive,inactive,–,inactive,inactive,inactive,inactive,inactive,inactive,inactive,–,inactive,inactive,inactive,inactive,–,inactive,inactive,inactive
C[C@]12CC[C@H]3[C@@H](CCC4=CC(=O)CC[C@@]43C)[C@H]1CC[C@H]2OC(=O)CCC1CCCC1,inactive,inactive,inactive,–,inactive,inactive,–,inactive,inactive,inactive,inactive,inactive,–,inactive,inactive,inactive,inactive,inactive,–,11.8 µM (active)
CC(=O)Nc1ccc(OC[C@](C)(O)C(=O)Nc2ccc([N+](=O)[O-])c(C(F)(F)F)c2)cc1,inactive,inactive,inactive,inactive,inactive,–,inactive,–,inactive,inactive,inactive,inactive,inactive,inactive,inactive,inactive,inactive,inactive,inactive,–
C[C@]12CC[C@@H]3[C@@H](CCC4=CC(=O)CC[C@@H]43)[C@@H]1CC[C@@H]2OC(=O)CCc1ccccc1,inactive,inactive,inactive,–,inactive,inactive,–,–,–,inactive,inactive,inactive,inactive,inactive,–,inactive,inactive,inactive,18.7 µM (active),inactive
COC(C)(C)CCCC(C)C/C=C/C(C)=C/C(=O)OC(C)C (centres undefined),inactive,inactive,inactive,inactive,inactive,–,inactive,inactive,inactive,inactive,inactive,inactive,inactive,inactive,inactive,inactive,inactive,inactive,inactive,–
O=S(=O)(O)C(F)(F)C(F)(F)C(F)(F)C(F)(F)F,inactive,inactive,inactive,inactive,inactive,–,inactive,inactive,inactive,inactive,inactive,inactive,inactive,inactive,inactive,inactive,inactive,inactive,–,–
CSCC[C@@H](NC(=O)[C@@H](Cc1ccccc1)NC(=O)CNC(=O)CNC(=O)[C@@H](N)Cc1ccc(O)cc1)C(=O)O,inactive,inactive,inactive,inactive,inactive,–,inactive,inactive,inactive,inactive,inactive,inactive,inactive,inactive,inactive,inactive,inactive,inactive,inactive,–
Cc1ccccc1-n1c(Cn2ncc3c(N)ncnc32)nc2cccc(C)c2c1=O,7.39 µM (active),0.0935 µM (active),0.0074 µM (active),–,0.0086 µM (active),–,–,–,–,0.0122 µM (active),inactive,0.0069 µM (active),–,–,–,–,0.935 µM (active),0.0935 µM (active),0.0083 µM (active),0.0132 µM (active)
CCC(=O)OC1CCC2C3CCC4=CC(=O)CC[C@@]4(C)C3CC[C@]12C (some centres undefined),inactive,inactive,inactive,–,inactive,inactive,inactive,inactive,inactive,inactive,inactive,–,inactive,inactive,–,inactive,inactive,inactive,inactive,9.35 µM (active)
COc1ccc(CC2NCCc3cc(OC)c(OC)cc32)cc1OC (centres undefined),inactive,inactive,inactive,–,inactive,inactive,inactive,–,inactive,inactive,inactive,–,inactive,inactive,–,inactive,inactive,inactive,inactive,–
Oc1ccc2c3c1O[C@H]1[C@@H](O)C=C[C@H]4[C@@H](C2)NCC[C@@]341,inactive,inactive,inactive,inactive,inactive,–,inactive,inactive,–,–,inactive,inactive,inactive,inactive,inactive,inactive,inactive,inactive,inactive,–
CCN(CC)C(=O)c1ccc(C2=CC3(CCNCC3)Oc3cccc(O)c32)cc1,inactive,inactive,inactive,inactive,inactive,–,–,–,inactive,inactive,inactive,–,–,inactive,inactive,inactive,inactive,inactive,inactive,–
C1=C2CCCN[C@H]2[C@@H]2C[C@H]1[C@@H]1CCCCN1C2,inactive,inactive,inactive,–,inactive,inactive,inactive,–,inactive,inactive,inactive,inactive,inactive,inactive,–,inactive,inactive,inactive,inactive,–
CCOCCOC(C)=O,inactive,inactive,inactive,inactive,inactive,–,inactive,inactive,inactive,–,inactive,inactive,inactive,inactive,inactive,inactive,inactive,inactive,inactive,–
c1cc2ccc3cccc4ccc(c1)c2c34,inactive,inactive,inactive,inactive,inactive,–,inactive,inactive,inactive,inactive,inactive,inactive,inactive,inactive,–,inactive,inactive,inactive,–,–
CC(=O)O[C@@]12CO[C@H]1C[C@H](O)[C@@]1(C)C(=O)[C@H](O)C3=C(C)[C@@H](O)C[C@@](O)([C@@H](OC(=O)c4ccccc4)[C@@H]21)C3(C)C,9.3 µM (active),18.7 µM (active),1.48 µM (active),1.48 µM (active),–,inactive,–,inactive,2.64 µM (active),–,inactive,1.72 µM (active),–,–,inactive,inactive,–,2.09 µM (active),2.64 µM (active),–
CCCCC(CC)COC(=O)c1ccccc1C(=O)OCC(CC)CCCC (centres undefined),inactive,inactive,inactive,inactive,inactive,–,–,inactive,inactive,inactive,inactive,inactive,inactive,inactive,inactive,inactive,inactive,inactive,–,–
O=c1[nH]c2ccccc2n1C1CCN(Cc2ccc(-c3[nH]c4cc5ncnc5cc4nc3-c3ccccc3)cc2)CC1,inactive,inactive,3.32 µM (active),–,–,–,inactive,20.9 µM (active),14.8 µM (active),–,–,1.72 µM (active),–,–,inactive,–,–,20.9 µM (active),16.6 µM (active),0.833 µM (active)
C[C@]12CCC(=O)C(O)=C1CC[C@@H]1[C@H]3CCC(=O)[C@@]3(C)CC[C@@H]12,inactive,inactive,inactive,inactive,inactive,inactive,inactive,–,inactive,inactive,inactive,–,inactive,inactive,inactive,inactive,–,inactive,–,–
CC[C@@H](C(N)=O)N1CCCC1=O,inactive,inactive,inactive,–,inactive,inactive,–,–,inactive,inactive,inactive,inactive,–,inactive,–,inactive,inactive,inactive,inactive,26.4 µM (active)
Nc1ccc(Sc2ccc(N)cc2)cc1,inactive,inactive,inactive,–,inactive,inactive,inactive,inactive,inactive,inactive,inactive,inactive,inactive,inactive,–,inactive,inactive,inactive,–,inactive
COc1ccc(C(=O)c2c(C)n(CCN3CCOCC3)c3cc(I)ccc23)cc1,inactive,18.7 µM (active),18.7 µM (active),14.8 µM (active),–,–,–,14.8 µM (active),–,–,–,19.3 µM (active),18.7 µM (active),–,inactive,inactive,18.7 µM (active),20.9 µM (active),18.7 µM (active),–
